The values below come from PubChem BioAssay AID1823 (The Scripps Research Institute Molecular Screening Center, 2009).

Out of some 16,000 compounds screened, about 70 (0.4%) were called active. Only a selection was taken, and actives are over-represented in it overall. A number with no mark means an inactive call. Cut-off read from the data, not from the text of the source: active = inhibition above about 75%; inactive = the rest.

A short description of this assay: counter-screen for Nox1 inhibitors: inhibitors of luminol chemiluminescence (AID 1823). The conditions noted are these: HRP/luminol/H2O2 chemiluminescence counterscreen; at 6.7 µM; active compounds read high.
Broadly, the inhibition is the change of the read-out against control, counted positive when it falls. With `CCCCCCCCCCCCCC#CC(O)C(N)CO` (stereo not drawn), the inhibition is 2.24%.

Turning to `Cn1cc(Br)c(-c2cccc(NC(=O)c3ccccc3Cl)c2)n1`, the inhibition is -4.85%.

Turning to `CC(=O)N1c2ccccc2C=Cc2ccccc21`, the inhibition was 2.77%.

As to `CC(C)CCOS(=O)(=O)c1ccc2c(c1)Cc1cc(S(=O)(=O)OCCC(C)C)ccc1-2`, the inhibition was -0.63%.

Consider `CCc1cnc(NS(=O)(=O)c2cc(Cl)sc2Cl)nc1-c1c(F)cccc1F`, for which the inhibition is -0.98%.

For the compound `CC(C)(C)c1ccc(C(=O)CC(N)=O)cc1`, the inhibition is 6.19%.

In the case of `CC1(NC(=O)OCc2ccccc2)CC1NC(=O)OCc1ccccc1` (stereo not drawn), the inhibition was 1.98%.

For `O=C(Nc1ccccc1)Nc1nc2ccccc2s1`, the inhibition was -7.1%.

On to `COC(=O)c1sc(S(C)=O)c(-c2ccon2)c1C` (stereo not drawn), for which the inhibition was 0.42%.

On to `O=C(CSc1ccc(Cl)cc1)NCCSCc1ccco1`, for which the inhibition is -0.61%.

As to `N#CC(C#N)=CNc1c(F)cccc1Cl`, the inhibition is -4.02%.

In the case of `CCOC(=O)c1cc(CC)sc1NC(=O)c1cccnc1Oc1ccccc1`, the inhibition was 0.49%.

Take `O=C(NNC(=S)Nc1ccccc1Cl)c1ccc(OC(F)(F)F)cc1`: the inhibition is 2.9%.

Regarding `O=C(NNc1ccccc1C(F)(F)F)NS(=O)(=O)c1ccc(Cl)cc1`, the inhibition was -2.61%.

As to `Cc1nc(C(F)(F)F)ccc1NC(=O)/C=C\C(=O)O`, the inhibition is 1.91%.

In the case of `O=C(CSc1nc2ccccc2o1)N1CCC(n2cccc2)CC1`, the inhibition was 10%.

On to `CC(=O)Nc1ccc(S(=O)(=O)NNc2c(Cl)cncc2Cl)cc1Cl`, for which the inhibition was 10.2%.

With `CSc1nc(-n2nc(C)cc2C)nc(-c2ccco2)c1C#N`, the inhibition is 1.13%.

With `CC1=NOC(=O)/C1=C\c1ccccc1`, the inhibition is 3.43%.

In the case of `Cc1noc(C)c1C(=O)N1CCOCC1`, the inhibition was -1.15%.

`COC(=O)c1cc(S(=O)(=O)NCc2csc(-c3cccs3)n2)oc1C`: the inhibition was 2.46%.

With `CCOC(=O)c1c(C)csc1NC(=O)CC(=O)C(F)(F)F`, the inhibition was -0.11%.

With `CC1CN(c2ccc(NC(=S)NCc3cccs3)cc2)CC(C)O1` (stereo not drawn), the inhibition was -35.2%.

As to `Cc1ccc(N=C2SC3(CC3)C(=O)N2c2ccc(C)cc2)cc1`, the inhibition is -0.15%.

As for `CC(C)n1c(SCC(=O)c2cccc([N+](=O)[O-])c2)nc2cc(C(F)(F)F)ccc21`, the inhibition was 2.2%.

On to `CN(C)/C=C1/C(=O)NN=C1CSc1ccc(Cl)cc1`, for which the inhibition is -3.51%.

On to `Cn1cc(Cl)c(/C=C(\C#N)C(N)=O)n1`, for which the inhibition is -6.34%.

On to `FC(F)(F)c1cccc(-n2c(-c3ccncc3)n[nH]c2=S)c1`, for which the inhibition is 97.8% (active).

On to `CC(C)S(=O)(=O)/C(C#N)=C/c1ccccc1OC(F)(F)F`, for which the inhibition is -0.54%.

On to `CSc1nnc(SC)n1CCNC(=O)Nc1cccc(Cl)c1`, for which the inhibition is 3.79%.

As for `O=C(O)CCC(=O)Nc1ccc2c(c1)OCCCO2`, the inhibition was -0.93%.

On to `O=c1[nH]c2c(=O)[nH]c(=S)[nH]c2nc1/C=C(\O)c1ccccc1`, for which the inhibition was -2.84%.

Consider `CC(C)[C@H]1COC(c2cccc(C3=N[C@@H](C(C)C)CO3)n2)=N1`, for which the inhibition was -2.9%.
